Sampled rows, rich in hits. Any-hit rate of the full collection: about 7.2%.
MARV entry inh: blocks Marburg virus binding to or entry into cells; Marburg virus pseudotyped entry inhibition, cell reporter; Potency, µM (doses to about 37.8 µM), for inactives: at the highest dose activity change, negative = inhibition, usual class: inhibitors; 300,000 compounds, 1.8% hits; calls by dose curve; tested in HEK293 cells
Lassa entry inh: Lassa virus entry inhibition; Lassa virus pseudotype entry inhibition, cell reporter; 300,000 compounds, 1.2% hits; Potency, µM (series often up to 37.9 µM), for the others: at the top dose activity change, negative = inhibition, hits mostly inhibitors; calls by dose curve; tested in HEK293 cells; further: nearly all actives have a fitted effect of over 50% in size
HCV inh: HCV inhibition | Huh7.5.1 HCVcc-Cre infection, luciferase reporter, 44 h | Potency, µM (highest dose often 41.8 µM), without a hit: at the highest dose activity change, negative = inhibition, hits mostly inhibitors | 340,000 compounds, 3.4% hits | AID 651820
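Antiviral activity was scored by luciferase reporter output from cells infected with HCVcc-Cre (~0.5 moi) in presence of compound, 44 h infection period, cells seeded 1,000/well 4 h prior.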
RE007 growth inh: less growth of the S. pombe RE007 Vpr strain | S. pombe RE007 Vpr strain, BacTiter-Glo ATP luminescence, 24 h | Potency, µM (top dose mostly 92.2 µM), inactives show at the highest dose activity change, negative = less growth, usual class: inhibitors | 360,000 compounds, 0.21% hits | AID 651644; active means well fitted falling curve with a large enough effect; inconclusive means small, poorly fitted or top-dose-only effect; inactive means no such curve, though single readings can be large or run the other way; further: nearly all actives have a fitted effect of over 50% in size
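Fission yeast RE007 carrying one integrated HIV-1 vpr copy, seeded at OD 0.01 in PMG+AL medium with 23 nL pinned compound. Grown 24 h at 30 degrees; viability read by BacTiter-Glo luminescence after 5 min.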
FMDV antiviral: foot and mouth disease virus antiviral activity; FMDV antiviral cell-based qHTS; Potency, µM (titrated, usually from 57.9 µM), inactives show at the top dose activity change, negative = inhibition, actives largely listed as inhibitors; 410,000 compounds, 1.2% hits; AID 1159524; calls by dose curve; tested in HEK293T cells; further: read-out not given here; nearly all actives have a fitted effect of over 45% in size
Sm TGR inh: blocks Schistosoma mansoni thioredoxin glutathione reductase; purified TGR, DTNB reduction, TNB absorbance 405 nm; Potency, µM (doses to about 114 µM), for the others: at the highest dose activity change, negative = inhibition, hits mostly inhibitors; 360,000 compounds, 3% hits; AID 485364; further: nearly all actives have a fitted effect of over 60% in size
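TGR 20 nM + NADPH 100 uM (dispensed conc.), cpd preinc 15 min RT; start with NADPH (500 uM addition) then DTNB (15 mM addition). Kinetic TNB absorbance, 405 nm filter. Four-parameter Hill fit across titration.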
Numbers without * were called inactive; u = inconclusive; x = not tested or not shown; [ ] = another dose, or the depositor's remark. Unless noted, the call rests on the fitted dose curve; in most records, active means well fitted curve in the direction sought with a large enough effect; inconclusive means small, poorly fitted or top-dose-only effect, or another doubt; inactive means no such curve, though single readings can be large; an effect the other way counts as inactive or inconclusive. On the % scale 0 is the no-effect control and ±100 the full control effect; potency means the concentration at half of the fitted maximal effect.

SMILES	MARV entry inh	Lassa entry inh	HCV inh	RE007 growth inh	FMDV antiviral	Sm TGR inh
COc1ccc(C2=NO[C@@](CC(=O)O)(C(=O)Nc3ccc4c(c3)OCCO4)C2)cc1	u	27.8%[46.1 µM]	10.0%	-8.9%	5.6%	22.4µM*
O=C(NCCN1CCCCC1)c1ccc(Cn2c(SCc3ccc(F)cc3)nc3cccnc32)cc1	u	x	x	x	8.9%	2.4%
Cc1oc(-c2ccc(Cl)cc2)nc1CS(=O)CC(=O)N1CCN(c2cccc(C(F)(F)F)c2)CC1 (configuration not stated)	x	0.0%[46.1 µM]	x	x	31.6µM*	u
COc1ccc2c(c1)CC(C(=O)NCCCN1CCN(c3cccc(Cl)c3)CC1)CO2 (configuration not stated)	x	3.0%[46.1 µM]	x	x	-27.4%	1.5%
CC(C)Oc1ccc(C(=O)CCN2CCCCC2)cc1	u	u	u	39.8µM*	1.8%	0.398µM*
Cc1ccc(C(=O)Nc2cccc(-c3nc(CNC(=O)c4cccc(C)c4C)c(C)o3)c2)s1	x	x	x	x	-25.4%	x
CCC(C)NC(=O)CN1C(=O)c2cccnc2Oc2ccc(C)cc21 (configuration not stated)	x	7.5%[46.1 µM]	x	x	-12.2%	12.9%
Cc1onc(-c2ccc(Cl)cc2)c1-c1ccnc(SCC(=O)Nc2cc(Cl)cc(Cl)c2)n1	7.94µM*	u	15.8µM*	-14.8%	-16.0%	1.4%
Cc1cccn2c(=O)c3cc(C(=O)NC4CCCC4)c(=N)n(CCCN4CCOCC4)c3nc12	3.55µM*	-11.9%[46.1 µM]	-19.5%	-9.0%	-8.0%	3.9%
Cc1cc(Br)cc(C)c1NC(=O)c1sc2ncn(Cc3cccc(F)c3)c(=O)c2c1C	x	-5.9%[46.1 µM]	x	x	-24.2%	0.3%
Cc1nn(-c2ccccc2)c(C)c1/C=N/NC(=O)CSc1nnc(-c2ccccc2)n1-c1ccc(Cl)cc1	u	u	u	7.2%	-22.2%	-7.3%
Cc1cc(-c2csc(N)n2)c(C)n1CCc1ccccc1	u	-15.1%	u	-9.7%	11.2µM*	0.0%
CSc1ncccc1C(=O)N1CCCC(C(=O)c2ccc3ccccc3c2)C1 (configuration not stated)	u	11.2µM*	u	-13.5%	u	-10.2%
Clc1cccc(-n2ncc3c(NCCC4=CCCCC4)ncnc32)c1	x	12.6%[46.1 µM]	x	x	41.7%	8.4%
COc1ccc2c(Cn3cnc4cc([N+](=O)[O-])ccc4c3=O)cc(=O)oc2c1	4.47µM*	u	-4.7%	14.3%	u	6.1%
CN(C)c1ccc(-c2ccc3ncnc(N(C)Cc4ccco4)c3c2)cc1	x	x	x	x	-16.2%	x
O=c1oc2cc([N+](=O)[O-])ccc2nc1/C=C(O)/C=C/c1ccccc1	x	x	x	x	x	35.5µM*
O=C(CN1CCN(c2cccc(Cl)c2)CC1)NCc1ccccc1	x	x	13.1%	-10.1%	-15.0%	0.0%
COc1ccc(CN(C)C(=O)CCNS(=O)(=O)c2ccccc2)c(OC)c1	x	x	x	-1.2%	-12.1%	x
O=C(Cn1nnc(-c2ccccc2F)n1)NCc1ccco1	27.8%[46.1 µM]	1.2%	1.7%	8.1%	11.2%	44.7µM*
CCOc1ccc(CCn2c(-c3ccco3)nc3ccccc3c2=O)cc1OCC	2.31µM*	6.51µM*	7.08µM*	11.2%	u	-22.2%
Cc1cccc(C)c1NC(=O)CNC(=O)c1ccc(S(=O)(=O)NCc2ccco2)cc1	x	x	8.9%	0.8%	-2.7%	20µM*
COC(=O)c1c(C)oc(C)c1S(=O)(=O)Nc1ccccc1	x	x	11.9%	-15.9%	61.3%	-4.9%
Cc1ccc(CNC(=O)C(C)n2c(=O)cc(-c3ccccc3)c3c(C)nn(C)c32)cc1 (configuration not stated)	x	-6.0%[46.1 µM]	x	x	-21.3%	2.7%
COC[C@@H](O)[C@H]1OCc2ccccc2[C@H]1C=Cc1ccccc1	6.8%[14.2 µM]	x	x	x	x	x
SMILES	MARV entry inh	Lassa entry inh	HCV inh	RE007 growth inh	FMDV antiviral	Sm TGR inh
CN(C)c1ccc(/C=C/c2cc[n+]([O-])cc2)cc1	-6.6%	x	x	x	x	-1.9%
CC(C)(C)c1cc(C(=O)Nc2ccc(F)cc2)n(Cc2ccc(F)cc2)n1	x	x	11.2µM*	-10.8%	u	2.0%
COc1ccc(C2c3ccc(O)cc3Oc3ncn(CCN4CCOCC4)c(=N)c32)cc1OC (configuration not stated)	2.2%	-9.7%	-23.1%	-4.6%	-5.0%	5.7%
COC(=O)C1=C(C)N(Cc2ccccc2)C(=NCCc2cccnc2)NC1c1ccc(Br)cc1 (configuration not stated)	4.2%[14.2 µM]	u	x	x	x	x
COc1cc(Cl)c(C)cc1NC(=O)Cn1ncc2c(=O)oc3ccccc3c21	0.5%[46.1 µM]	17.8%[46.1 µM]	x	x	-22.2%	-1.8%
N#Cc1c(-c2ccccc2)cc(-c2ccccc2)nc1SCC(O)CS(=O)(=O)Cc1ccccc1 (configuration not stated)	x	-26.3%[46.1 µM]	x	x	-6.0%	1.1%
CCc1nc2sc3c(=O)[nH]cnc3c2c2c1CSC(C)(C)C2	x	x	u	0.3%	-3.3%	35.5µM*
Cc1ccc(S(=O)(=O)N2CCCCC2C(=O)NCc2ccco2)cc1 (configuration not stated)	6.6%	u	-10.9%	7.9%	-4.7%	20µM*
c1ccc(Cn2c(SCc3nc4ccccc4s3)nnc2-c2ccco2)cc1	5.6%[46.1 µM]	u	u	-13.0%	u	12.6µM*
CCOC(=O)C#CC(CCc1ccccc1)OS(N)(=O)=O (configuration not stated)	x	x	14.6%	3.9%	u	11.2µM*
CCOC(=O)CSc1nc2ccccc2c(=O)n1CCc1ccc(OC)c(OC)c1	x	u	x	x	u	-5.4%
C[C@H]1C[C@@H](C)O[C@@]2(C1)C(=O)N(Cc1ccc(F)cc1)c1ccccc12	28.5%[14.2 µM]	x	x	x	x	x
CN(C)C(=O)CCc1ccc2c3c([nH]c2c1)[C@]1(CCC2CCCC2)[C@@H](C(=O)N2CCOCC2)C[C@H](CC(=O)NCCN2CCOCC2)C(=O)N1CC3	x	x	0.316µM*	6.8%	6.5%	x
O=C(OCc1cccc(Cl)c1)c1cc(S(=O)(=O)N2CCCCC2)ccc1N1CCOCC1	11.2µM*	u	11.2µM*	-12.3%	-26.7%	0.8%
COc1ccc(OC)c(-c2nc(C(=O)NC3CCN(Cc4ccccc4)CC3)cc3c2[nH]c2ccccc23)c1	x	x	6.31µM*	-5.4%	u	3.1%
N#Cc1nc(COc2cccc(Cl)c2)oc1NCCN1CCOCC1	1.5%	u	19.7%	-8.6%	14.5%	35.5µM*
O=C(O)c1cc(-c2ccc(Cl)s2)nc2ccccc12	11.2µM*	u	14.6%	-8.4%	19.3%	1.5%
Cc1ccc(Nc2cc(C)nc3nc(C)nn23)c(C)c1	-0.2%	-18.9%	-6.5%[8.37 µM]	8.9%	0.708µM*	-8.2%

From PubChem
